In ChEMBL document CHEMBL3433997, “St. Jude Leishmania screening dataset” (2016) one finds inhibition data, which are given here for 34 compounds.

Common to all, as to type: functional
Assay [1] concerns the target Solute carrier family 2, facilitated glucose transporter member 1 (Homo sapiens) (UniProt P11166). The assay can be described thus: ST_JUDE_LEISH: Cytotoxicity at 2uM final concentration against transgenic Leishmania Mexicana promastigotes LmGLUT1 that are glucose transport deficient and complemented with the human glucose transporter GLUT1. Activity is measured by DNA content using SYBR green in vitro.

Assay [2] concerns the target Hexose transporter 1 (Plasmodium falciparum) (UniProt O97467). The assay can be described thus: ST_JUDE_LEISH: Cytotoxicity at 2uM final concentration against transgenic Leishmania Mexicana promastigotes LmPfHT that are glucose transport deficient and complemented with the Plasmodium falciparum hexose transporter. Activity is measured by DNA content using SYBR green in vitro.

Assay [3] addresses Glucose transporter (Leishmania mexicana) (UniProt O61059). The assay can be described thus: ST_JUDE_LEISH: Cytotoxicity at 2uM final concentration against transgenic Leishmania Mexicana promastigotes LmGT2 that are glucose transport deficient and complemented with the L. Mexicana glucose transporter 2. Activity is measured by DNA content using SYBR green in vitro.

Molecules are shown by their SMILES.

In general, inhibition refers to the drop in the measured response relative to a control, in per cent.

Chain of Solute carrier family 2, facilitated glucose transporter member 1 (Homo sapiens) (P11166 whole entry): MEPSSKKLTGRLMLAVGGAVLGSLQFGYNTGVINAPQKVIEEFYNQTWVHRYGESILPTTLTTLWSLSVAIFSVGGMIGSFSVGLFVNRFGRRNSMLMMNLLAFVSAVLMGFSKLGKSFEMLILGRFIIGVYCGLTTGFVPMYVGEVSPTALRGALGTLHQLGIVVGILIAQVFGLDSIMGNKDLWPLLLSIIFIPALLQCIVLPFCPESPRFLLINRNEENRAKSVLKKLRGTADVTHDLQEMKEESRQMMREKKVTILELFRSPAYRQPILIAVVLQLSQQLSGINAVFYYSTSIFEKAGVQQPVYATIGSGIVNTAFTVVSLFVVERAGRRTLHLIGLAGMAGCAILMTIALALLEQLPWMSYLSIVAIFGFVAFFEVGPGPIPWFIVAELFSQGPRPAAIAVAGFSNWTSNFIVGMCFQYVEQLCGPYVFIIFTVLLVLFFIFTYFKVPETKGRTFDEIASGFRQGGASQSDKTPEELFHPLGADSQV

As to `CC(=O)Nc1ccccc1OCc1cc2cc(C(=O)N3CCC(N4C(=O)OCc5ccccc54)CC3)ccc2o1`, the figures for the inhibition in assay [1], in assay [2] and in assay [3] were 4.21%, 2.89% and 4.49%, respectively.
For the compound `CC(C)NCC(O)Cn1c2ccc(Br)cc2c2cc(Br)ccc21` (configuration not stated), the results for the inhibition in assay [1], in assay [2] and in assay [3] were 0.74%, 0.92% and 0.36%, respectively.
Take `CC1CCN(c2nc(C(=O)Nc3cccc4c3CCCC4)c(C(C)C)s2)CC1`: the inhibition in assay [1] is 3.26%; in assay [2], 4.73%; in assay [3], 6.09%.
Taken in the same sequence, the figures for `COc1ccc(Nc2ccnc3cc(-c4ccccn4)ccc23)cc1OC` were 1.2%, 0.73% and -0.54%.
Taken in the same sequence, the figures for `COc1ccc(NC(=O)c2ccc(Br)c(C)c2)cc1N1CCN(CCCc2c[nH]c3ccccc23)CC1` were -0.69%, -0.68% and -0.4%.
The like results for `COc1cc(-c2nc3ccc(N4CCN(C)CC4)cc3[nH]2)cc(OC)c1OC` were, in that order, 2.08%, 2.62% and 4.21%.
Take `COc1ccc2[nH]c(C)cc(=NN=Cc3ccc(Cl)cc3)c2c1`: the inhibition was 6.05% in assay [1], 6.41% in assay [2] and -0.5% in assay [3].
Taken in the same sequence, the figures for `CN1CCN(c2ccc(Nc3c(C(N)=O)cnc4cc(-c5ccoc5)ccc34)cc2)CC1` were 15.1%, 24.6% and 3.57%.
The like results for `C=CCOC(=O)N1CCC(CNCc2ccc(-c3ccc(-c4nc5ccccc5[nH]4)s3)cc2)C1` (configuration not stated) were, in that order, 5.91%, 6.02% and 5.42%.
Take `COc1ccc(NC(=O)Nc2ccc(Nc3nc(C)cc(N(C)C)n3)cc2)cc1`: the inhibition in assay [1] is 2.57%; in assay [2], 3.61%; in assay [3] it was 4.41%.
Regarding `Nc1nc(N)c2c(ccc3[nH]ccc32)n1`, the results for the inhibition in assay [1], in assay [2] and in assay [3] were 0.22%, 2.46% and 2.25%, respectively.
Taken in the same sequence, the figures for `O=C(NC1CCN(CCCc2ccccc2)CC1)c1ccc(-c2cccc(C(F)(F)F)c2)s1` were 1.95%, 1.23% and 3.77%.
The like results for `CCC[C@@H]1CCN[C@H]([C@H](O)c2ccnc3ccc(OC)cc23)C1` were, in that order, 4.68%, 3.5% and 4.53%.
`CC(=NNC(=N)N)c1ccc2ccc3ccccc3c2c1`: the inhibition in assay [1] is 0.27%; in assay [2], 1.38%; in assay [3], 0.74%.
The like results for `COc1cc(Cc2cnc(N)nc2N)cc(OCCCCc2ccc([N+](=O)[O-])cc2)c1OC` were, in that order, -1.12%, -1.89% and 1.51%.
As for `O=C(NCC1CCN(Cc2ccsc2)C1)c1cc(-c2cccc(C(F)(F)F)c2)cs1` (configuration not stated), the inhibition in assay [1] worked out at 1.96%; in assay [2], 0.91%; in assay [3] it was 3.66%.
In the case of `Cc1nc(C)c(CC(=O)Nc2ccc(-c3ccc(-c4nc5cc(C(F)(F)F)ccc5[nH]4)s3)cc2)s1`, the values for the inhibition in assay [1], in assay [2] and in assay [3] were 2.35%, 2.1% and -0.02%, respectively.
On to `COc1ccc(NC(=O)[C@H](Cc2ccccc2)Nc2cc(C)nc(NCCc3ccccc3OC)n2)cc1`, for which the figures for the inhibition in assay [1], in assay [2] and in assay [3] were -0.03%, -1.38% and -0.97%, respectively.
As for `O=C(Nc1ccc([N+](=O)[O-])cc1Cl)c1cc(Br)cc(Cc2ccccc2)c1O`, the results for the inhibition in assay [1], in assay [2] and in assay [3] were 3.27%, 3.32% and 2.81%, respectively.
On to `O=c1cc(NCCCCNCc2cccc(Cl)c2)[nH]c2ccccc12`, for which the inhibition was found to be 3.6% in assay [1], 3.79% in assay [2] and 1.87% in assay [3].
`CC1(C)OC[C@]2(C)[C@@H](CC[C@]3(C)C4=CC(=O)CCC4CC[C@@H]23)O1` (some centres not stated): the inhibition in assay [1] stood at 0.57%; in assay [2], 1.6%; in assay [3] it was 2.59%.
The like results for `CC(CCCCOCCc1ccccc1)NCC(O)c1cc(Cl)c(N)c(Cl)c1` (configuration not stated) were, in that order, 2.66%, 0.7% and 2.18%.
Taken in the same sequence, the figures for `CCOc1cc2c(cc1S(=O)(=O)c1ccc(COc3ccc(C(F)(F)F)cc3)cc1)CCN(C)CC2` were 1.72%, 3.79% and 1.18%.
Taken in the same sequence, the figures for `O=C(Nc1ccccc1)Nc1cccc(-c2ccc(-c3nc4cc(C(F)(F)F)ccc4[nH]3)cc2)c1` were 4.43%, 4.53% and 5.45%.
For the compound `O=C(Nc1ccc(F)c(F)c1)c1ccc(CN2CCCN(Cc3cccc(O)c3)CC2)cc1`, the inhibition in assay [1] amounted to 3.12%; in assay [2], 2.77%; in assay [3], 3.84%.
Consider `C/C(=C\C(=O)NC1CC1)c1ccccc1OCc1ccccc1`, for which the inhibition in assay [1] was 0.29%; in assay [2], -2.11%; in assay [3], 3.94%.
As for `COc1ccc(NC(=O)[C@H](Cc2ccccc2)Nc2nc(NCCN3CCCC3)ncc2C)cc1`, the inhibition in assay [1] was 1.71%; in assay [2], 2.57%; in assay [3], 3.02%.
As for `CCn1c(-c2nonc2N)nc2c(-c3cccc(NC(=O)Nc4cccc(C#N)c4)c3)ncc(OCCCN)c21`, the figures for the inhibition in assay [1], in assay [2] and in assay [3] were 4.72%, 2.23% and 2.66%, respectively.
Taken in the same sequence, the figures for `Cc1cc(=NN=Cc2cccc(Cl)c2)c2ccc(F)cc2[nH]1` were 0.61%, 1.03% and 1.04%.
Taken in the same sequence, the figures for `N#Cc1ccc(-c2ccc(OCC(O)CN3CCCN(Cc4cccc(O)c4Cl)CC3)cc2)cc1` (configuration not stated) were 4.04%, 0.72% and 1.67%.
Taken in the same sequence, the figures for `CN(C)CC1CCCN1Cc1ccccc1-c1cnn(C)c(=O)c1Oc1ccc(F)cc1` (configuration not stated) were 5.23%, 4.08% and 4.45%.
As for `CC(Nc1nc(Nc2ccc(F)cc2)nc(SCC(N)=O)n1)c1ccccc1` (configuration not stated), the inhibition in assay [1] was 0.82%; in assay [2], 1.3%; in assay [3], 0.81%.
Taken in the same sequence, the figures for `CC(C)CCNc1nc(NCCc2ccccc2)c2cc(O)ccc2n1` were 7.05%, 3.99% and -2.18%.
Taken in the same sequence, the figures for `NS(=O)(=O)c1cccc(-c2ccc3nccc(-c4cccc(S(N)(=O)=O)c4)c3c2)c1` were 2.86%, 0.59% and -1.04%.
